The values below come from PubChem BioAssay AID652025 (National Center for Advancing Translational Sciences (NCATS), 2013).

Among all 360,000 compounds or so, about 240 (0.067%) were called active. The list comes from a sample in which actives are over-represented; it also holds similar structures and randomly drawn compounds. A number with no mark means an inactive call. Rule as the data show it: active = activation above about 50%; inconclusive = mostly about 30% to 49%; inactive = weaker than that.

This assay in a line: qHTS of IL-2 Activators. Also: 0% is about no effect. The note with it: IL-2 activation reporter assay, cell-based qHTS; hits give high values; in transgenic mouse T cells; stimulated with anti-CD3/CD4/CD28 beads. An excerpt:
The adaptive immune response against any infectious agent begins with the activation of an antigen specific T cell. This relatively rare and inert ("naive") T cell undergoes a massive proliferative expansion and differentiation process to generate sufficient number of potent pathogen-specific effector T cells. The effector T cells fight the infection by making cytokines and helping other cells to become fully armed as well. If any naive T cell has antigen receptors (TCRs) that can be activated by self peptides, then a variety of regulatory mechanisms kick in to prevent this cell from performing to its full potential. These processes collectively constitute the phenomenon of immunological tolerance and their failure leads to autoimmunity. One arm of tolerance involves generation of biochemical negative feedback downstream of the TCR (tuning). This is especially relevant to self antigens present in the body over long periods of time (chronic), which form the bulk of our proteome. The negative feedback serves to tune the TCR signaling, such that the ambient antigenic stimulation is nullified intracellularly. Unfortunately, this critical machinery serves as a target for chronic viral, bacterial and parasitic infections (as well as tumors), which can evade a robust immune response, simply by allowing T cells to tune down their signaling to pathogen or malignancy derived antigens. As such, disrupting the tuning in such cases would allow the tolerant T cell to function again and deliver a robust effector response.
If a therapeutic can restore responsiveness to the tuned down T cell, even for a short time, they could combat the pathogen without any additional immunization. To that end, we have developed a sensitive HTS T cell based assay based on IL-2. This assay will be screened against the Molecular Libraries Small Molecule Repository (MLSMR) to find small molecules that could elicit this response.
NIH Chemical Genomics Center [NCGC]
NIH Molecular Libraries Probe Centers Network [MLPCN]
Assay Submitter (PI): Ron Schwartz, NIAID
4 microL (750 cells/well) of unstimulated transgenic mouse T cells (columns 1-3,5-48) are dispensed into Aurora LoBase, black clear-bottom 1536-well assay plates; column 4 receives an identical concentration of transgenic memory T cells as a non-tolerant control. Compounds are then transferred via Kalypsys pin tool equipped with 1536-pin array (10 nL slotted pins, V&P Scientific, San Diego, CA). Following addition of compound and a 60 minute incubation, 1 microL of bead stimulation solution ((0.04 micron Fluospheres (Life technologies, CA) coated with 10ug/ml each anti-CD3 and anti-CD4 (clones 2C11 and GK1.5, BD Biosciences, CA) and mixed with 1ug/ml anti-CD28 (clone PV-1, BD biosciences, CA)). columns 2-48) is added to stimulate the IL-2 response pathway; media is instead added to column 1 as an unstimulated control, while PMA/ionomycin (Sigma Aldrich, MO) is added to column 3 as a control for IL-2 tolerance bypass. The plates are then incubated at 37 degrees C for 18 hours. EGFP and DsRed signal are then detected using an Acumen eX3 Explorer fluorescent plate cytometer. All cells are dispensed in cell media containing EHAA (Quality Biologicals, MD), RPMI (Quality Biologicals, MD), Glutamine (Life Technologies, CA), Penicillin/Streptomycin (Quality Biologicals, MD), 2-ME (Sigma Aldrich, MO) and 10% FBS (Gemini Bioproducts, CA) .
In general terms: In qHTS, concentration-response curves come from the screen itself.
As for `Cc1ccc(C(CC(=O)O)NC(=O)c2ccc(S(=O)(=O)N3CCCC3)cc2)cc1` (stereo not given), the activation was 0.29%. With `CCCCN(C(=O)/C=C/c1ccco1)c1c(N)n(CC(C)C)c(=O)[nH]c1=O`, the activation was 5.81%. The value for `O=S(=O)(Nc1nccs1)c1ccc2c(c1)OCCO2` was -0.72%; that for `O=C(O)CCCCOn1ccnc1` was 1.09%. The value for `Cc1cc(-c2csc(N)n2)c(C)n1-c1ccccc1` was -0.438%; that for `Cc1cccc(C(=O)O)c1[N+](=O)[O-]` was -0.181%. In the case of `CCC(=O)c1ccc(OCC(O)Cn2nc(C)c(C(C)=O)c2C)cc1` (stereo not given) it was -0.63%.

For the molecule `O=C(NCCCNC(=O)NC1CCCCC1)NC1CCCCC1`, the activation was 2.89%. In the case of `O=C(Cc1nc2ccccc2[nH]c1=O)c1ccc(Cl)cc1` it was 60.1% (active); in that of `Cc1ccc(NC(=O)c2nc[nH]c2C(=O)N2CCCCC2)c(C(=O)c2ccccc2)c1`, -0.352%. For `CC(=O)N1CC[n+]2c(-c3ccc([N+](=O)[O-])cc3)csc21`, the activation was -2.73%. For the molecule `OCC1(CO)CC2(C1)CC(CO)(CO)C2`, the activation is 0.276%. The value for `Cc1cc(C)cc(N(CC(=O)N2CC=C(c3ccccc3)CC2)S(=O)(=O)c2c(C)noc2C)c1` was -2%; that for `OC(CNCc1ccc(Cl)c(Cl)c1)c1ccccc1` (stereo not given) was 0.815%. In the case of `O=C(O)CN(Cc1ccco1)S(=O)(=O)c1ccccc1` it was 0.214%; in that of `C/C(=N\NC(=O)c1ccc(CSc2nc(C)cc(C)n2)cc1)C1CCCCC1`, -0.149%.

Turning to `O=S1(=O)C=C(SCCN2CCCC2)c2ccccc21`, the activation is 5.28%. The value for `Cc1ccc(C)c(NS(=O)(=O)c2cc(Br)cnc2N)c1` was -0.259%; that for `CCOC(=O)[C@]12CCCC=C1N(Cc1cccc3ccccc13)C(=O)[C@H](CC(=O)NCC13CC4CC(CC(C4)C1)C3)C2` was -1.16%; that for `CCN(CC)S(=O)(=O)c1ccc(CNC(=O)CN2C(=O)NC3(CCc4ccccc43)C2=O)cc1` (stereo not given) was -3.43%.

On to `C[n+]1ccc(/C=C/c2c[nH]c3ccccc23)cc1`, for which the activation is 91.4% (active). The value for `Cc1noc(/C=C/c2ccco2)c1S(=O)(=O)N1CCC(C(=O)Nc2ccc(Cl)cn2)CC1` was -0.421%.

With `Cc1cc(Cl)ccc1OCc1nc(-c2ccncc2)no1`, the activation is -0.482%. Consider `CCOCCCN(C)C1CCN(C(=O)c2oc3ccccc3c2NC(=O)Cc2cccc([N+](=O)[O-])c2)CC1`, for which the activation is -1.43%. Turning to `Cc1cccc2[nH]c(CN(C)C(=O)C3CCC(=O)N(CCc4ccccc4)C3)nc12` (stereo not given), the activation is -4.62%. On to `CC(=O)c1cccc(NC(=O)C2CCCN(S(=O)(=O)c3cccc4nonc34)C2)c1` (stereo not given), for which the activation was 2.63%.

For `CN1CCN(S(=O)(=O)c2ccc(N3CCN(S(=O)(=O)c4cccs4)CC3)nc2)CC1`, the activation was 0.642%. Turning to `COc1ccc(NC(=O)/C(N=Nc2cccc(S(=O)(=O)Nc3ccc(SC(F)F)cc3)c2)=C(\C)O)cc1`, the activation was 0.0635%. In the case of `CC1=C(C(=O)OC2CCCCC2)C(c2ccccc2F)NC(=O)N1` (stereo not given) it was -8.28%; in that of `NC(N)=NCCCc1cn(CC(=O)N2CCNCC2)nn1`, -0.704%. The value for `CCC(C)NC(=O)/C=C/c1ccc(S(=O)(=O)NCc2ccco2)cc1` (stereo not given) was -0.382%; that for `[O-][n+]1c2c(nn1-c1ccc(Cl)c(Cl)c1)-c1nonc1CC2` was 0.19%. `Cc1ccc(NC(=O)CSc2nc(=O)n(CCN(C)C)c3c2CCCC3)c(C)c1`: the activation is 0.222%. Turning to `C=CCOC(=O)C1=C[C@H](c2ccc(Br)cc2)C[C@H](OCCCCO)O1`, the activation is 0.356%.

For `CCC(C)Sc1nc2c(cnn2-c2ccc(F)cc2)c(=O)[nH]1` (stereo not given), the activation is -4.9%. With `CN(CCCC(=O)Nc1nccs1)S(=O)(=O)c1ccc(Cl)cc1`, the activation is -1.49%. In the case of `Cc1ccc(CNC(=O)Cn2cnc3c(NCc4ccccc4)ncnc32)o1` it was -0.27%. The value for `CCCCc1nc2cc(C(=O)NCCc3cnn(C)c3)ccc2o1` was -2.8%; that for `CC1=NN(C(C)C)C(=O)C1` was -0.959%. With `COC(=O)COc1cccc2c(=O)n(CC(=O)NCc3ccccc3)ccc12`, the activation was -3.22%. In the case of `CC(=O)CC[C@@H](C)O[C@@H]1OC(C)[C@H](O)CC1O` (stereo not given in full) it was 0.121%; in that of `O=C1Cc2ccccc2Sc2ccc(Cl)cc21`, -0.448%. With `CCCn1c(=O)c2[nH]c(C3CCCC3)nc2n(CCC)c1=O`, the activation is -0.643%. The value for `Cn1c2ccc(F)cc2c2nnc(NN)nc21` was 0.485%. In the case of `O=C(CSc1ccsc1[N+](=O)[O-])N1CCCCC1`, the activation is -0.638%.

On to `Cc1cc2cc3c(N)[nH]nc3nc2cc1C`, for which the activation was -0.975%. `CCCc1nc(SCC(=O)Nc2ccc(S(=O)(=O)N(C)C)cc2)c2ccccc2n1`: the activation was -0.583%.

As to `O=C(Nc1ccc(Br)cc1)C1CCC(=O)N1Cc1ccccc1Cl` (stereo not given), the activation is -1.19%. As to `C[C@H]1COc2cc(N3CCSCC3)ccc2S(=O)(=O)N1`, the activation is 0.723%. The value for `COc1ccc(COC[C@H](CC(C)C)N2CCN(C(=O)c3cccc(C(F)(F)F)c3)CCC2=O)cc1` was -1.15%. In the case of `CC(C)C[C@@H](N)c1nnc(SCC(=O)c2ccc(Cl)cc2)o1` it was 0.422%. The value for `CCOCc1nnc(NC(=O)CCS(=O)(=O)Cc2ccccc2)s1` was 2.97%; that for `Cc1cc(C)c2c(-n3cccc3)c(C(=O)NNS(=O)(=O)c3ccc(F)cc3)sc2n1` was 0.79%; that for `CN1CCC(N(C)S(=O)(=O)c2ccc(NC(=O)c3cccc(C#N)c3)cc2)CC1` was 0.319%. Regarding `Cc1ccc(OCCNC(=O)CN2C(=O)NC3(CCCC3)C2=O)cc1`, the activation is -0.135%. The value for `Cc1cccc(N=Nc2c(O)[nH]c3ccc(F)cc23)c1` was 137% (active); that for `NC(=O)COC(=O)c1ccc2c(c1)C(=O)N(Cc1ccco1)C2=O` was -0.0741%.

For `Cc1cc(Br)ccc1SCC(=O)OCC(=O)NCc1ccc2c(c1)OCO2`, the activation was -3.89%. The value for `CCO[C@H]1OC(C(=O)N2CCOCC2)=C[C@@H](c2ccc3c(c2)OCO3)[C@@H]1CCCO` was -0.126%; that for `COc1ccc(S(=O)(=O)Nc2cccc3c2O[C@H](CN(C)S(=O)(=O)c2ccc(OC)cc2)[C@@H](C)CN([C@H](C)CO)C3=O)cc1` was -0.577%. The value for `Cn1cccc1C1(C(F)(F)F)NCCNC1=O` (stereo not given) was -1.5%; that for `COc1ccccc1CNC(=O)C1CCCN(S(=O)(=O)c2cccc3cccnc23)C1` (stereo not given) was -1.32%; that for `CCCS(=O)(=O)N1CCN=C1SCc1cccc(F)c1` was 1.16%. Regarding `CCOC(=O)C1CCN(c2c(Nc3cc(C)cc(C)c3)c(=O)c2=O)CC1`, the activation is 3.74%. Take `C=CCn1c(CCNC(=O)c2ccccc2F)nnc1SCC(=O)Nc1ccc(OC)cc1`: the activation is 0.0893%. The value for `CCN1/C(=C\c2ccc3ccccc3[n+]2CC)Sc2cc(C)ccc21` was 83.8% (active). The value for `O=C1CCC(Cc2ccccc2)N1` (stereo not given) was -3.46%. The value for `COc1ccc(N2CCN(CCNC(=O)CCN3C(=O)COc4ccccc43)CC2)cc1` was -1.26%; that for `CC1=C(C(N)=O)C(c2ccc3c(c2)OCO3)n2nc(-c3cccc(C)c3)nc2N1` (stereo not given) was -0.667%. Take `Cc1cccc(NC(=O)CSc2nc3c(c(=O)[nH]2)CCC3)c1C`: the activation is -0.45%. With `CCOC(=O)c1cn[nH]c1NC(=S)Nc1ccccc1`, the activation is -3.84%. Consider `O=C1C=CC(=O)N1c1ccc(N2CCCCC2)cc1`, for which the activation was -7.5%. As for `C=C1CCC(N(O)c2cc(C)on2)C(=C)CCC2C1CC2(C)C` (stereo not given), the activation was -0.223%. The value for `O=C(NCc1cccnc1)c1cc(C2CCCCN2C(=O)CCc2ccccc2)on1` (stereo not given) was -0.0033%; that for `CN(CCO)Cc1csc2ccc(Br)cc12` was -0.737%.

Take `O=c1[nH]c(CSc2ccccc2)nc2c1oc1ccccc12`: the activation is 0.844%. In the case of `CCOc1ccc(NC(=O)CN(C)CC(=O)Nc2cccc(Cl)c2C)cc1OCC` it was -1.33%; in that of `COc1ccc(CCc2nnc(CCC(=O)NCc3cnn(-c4ccccc4C)c3)o2)cc1`, -0.0481%. In the case of `COc1ccccc1N(C(=O)Cn1nnc2ccccc21)C(C(=O)NCc1ccco1)c1ccc(C)o1` (stereo not given) it was -0.406%. The value for `Cc1c(C(=O)NC(=S)NCc2cccnc2)oc2ccccc12` was -3.54%; that for `COCCN(C(=O)CCC(=O)Nc1nccs1)C(C(=O)NCCC(C)C)c1ccc(F)cc1` (stereo not given) was -1.07%; that for `COc1cccc2oc(CCc3ccccc3)cc(=O)c12` was 2.76%. `O=C1/C(=C\c2cccnc2)CN(Cc2ccccc2)C/C1=C\c1cccnc1`: the activation was -0.836%. The value for `COc1ccc(CCC(=O)N2CCN(S(=O)(=O)c3ccc(OC)cc3)CC2)cc1` was 0.152%; that for `Cc1cc([N+](=O)[O-])nn1CCCC(=O)Nc1cccnc1Cl` was -0.291%; that for `Nc1ccc(N=Nc2ccccc2Cl)c(N)n1` was 0.821%. `CC(=O)NCCC(=O)Nc1nc(C)c(Cc2ccc3c(c2)OCO3)s1`: the activation was -2.95%. For the molecule `Nn1cnnc1N/N=C/c1cc([N+](=O)[O-])c(Cl)cc1Cl`, the activation is -0.276%. On to `NCCN1CCN2C(=O)CN(C(=O)c3ccccc3)CC12` (stereo not given), for which the activation is 1.5%. The value for `COc1ccc(-c2ccc3[nH]c4c(c3c2)CCN2C[C@H]3[C@H](C)ON(C)[C@H]3C[C@@H]42)cc1` was -3.69%.
